# Where “and” joins values, the source holds several entries; their conditions need not be identical. Identical values can stand only once. Inconclusive results are not listed. Where a call stands in place of a potency, no number is given. More than one record can exist for a structure, and the calls need not agree. Calls of active or inactive are those of the source. Unless noted, calls follow the shape of the full dose curve.
# Experiment: qHTS assay to identify small molecule agonists of the hypoxia (HIF-1) signaling pathway - cell viability counter screen (AID 1224844); also: nearly all actives have a fitted effect of over 50% in size; also: potency is read from the fitted curve at half-maximal effect
# Conditions: HRE-bla ME-180 viability, CellTiter-Glo luminescence, 17 h; series mostly up to 76.8 µM; activity change, negative = cytotoxicity: at the top concentration
# Method in brief: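 Viability counter screen: HRE-bla ME-180 cells plated 5 hrs before compound addition, treated 17 hrs at 37C and 5% CO2, then CellTiter-Glo added after the FRET reporter read; luminescence after 30 min.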
Compound,Potency,"activity change, negative = cytotoxicity"
CC(CCC(=O)O)(c1ccc(O)cc1)c1ccc(O)cc1,inactive,–
CC(=O)O[C@]1(C(C)=O)CC[C@H]2[C@@H]3C=C(Cl)C4=CC(=O)[C@@H]5C[C@@H]5[C@]4(C)[C@H]3CC[C@@]21C,inactive,–
CCCc1c(OCCCCc2nn[nH]n2)ccc(C(C)=O)c1O,inactive,–
c1ccc2c(c1)c1cccc3ccc4cccc2c4c31,inactive,–
c1ccc2sc(SSN3CCOCC3)nc2c1,54.8 µM (active) and 54.9 µM (active),–
O=C(/C=C/C=C/c1ccc2c(c1)OCO2)N1CCCCC1,–,-19.1% (inactive)
COC(=O)C1=C(C)NC(C)=C(C(=O)OCCN(C)Cc2ccccc2)C1c1cccc([N+](=O)[O-])c1 (stereo not given),–,-6.2% [at 35.3 µM] (inactive)
CNCCCC12CCC(c3ccccc31)c1ccccc12,–,-22% [at 35.3 µM] (inactive)
CC(=O)Oc1ccccc1C(=O)Nc1ncc([N+](=O)[O-])s1,inactive,–
Cc1c(OCC(F)(F)F)ccnc1CS(=O)c1nc2ccccc2[nH]1 (stereo not given),inactive,–
Nc1ncnc2nc[nH]c12,inactive,–
CN(C)c1nc(N(C)C)nc(N(C)C)n1,–,6.4% [at 35.3 µM] (inactive)
CN1C(C(=O)Nc2ccccn2)=C(O)c2ccccc2S1(=O)=O,inactive,–
CC(C)OC(=O)C(C)(C)Oc1ccc(C(=O)c2ccc(Cl)cc2)cc1,inactive,–
Nc1ccc(S(=O)(=O)Nc2cnc3ccccc3n2)cc1,–,-1.65% (inactive)
CC(C)(C)NC(=O)[C@H]1CC[C@H]2[C@@H]3CC[C@H]4NC(=O)C=C[C@]4(C)[C@H]3CC[C@]12C,inactive,–
Cc1ccc(C(=O)c2cc(O)c(O)c([N+](=O)[O-])c2)cc1,–,-2.69% (inactive)
CC(C)=CCC/C(C)=C\CO,inactive,–

Compound,Potency,"activity change, negative = cytotoxicity"
Cc1[nH]c(=O)c(C#N)cc1-c1ccncc1,inactive,–
CN(C)CCC=C1c2ccccc2CCc2ccccc21,38.9 µM (active),–
C#C[C@]1(O)CC[C@H]2[C@@H]3CCC4=Cc5oncc5C[C@]4(C)[C@H]3CC[C@@]21C,–,-0.76% [at 35.3 µM] (inactive)
CN(C)CCN(Cc1cccs1)c1ccccn1,inactive,–
O=C1OC2(c3cc(Br)c(O)c(Br)c3Oc3c2cc(Br)c(O)c3Br)c2c(Cl)c(Cl)c(Cl)c(Cl)c21,19.5 µM (active) and 29.7 µM (active),–
O=[N+]([O-])c1ccc2c(c1)Cc1ccccc1-2,–,-1.02% (inactive)
O=C(O)c1ccccc1Nc1cccc(C(F)(F)F)c1,inactive,–
COc1cccc2c1C(=O)c1c(O)c3c(c(O)c1C2=O)C[C@@](O)(C(=O)CO)C[C@@H]3O[C@H]1C[C@H](N)[C@H](O)[C@H](C)O1,5.49 µM (active) and 10.7 µM (active),–
C[C@]12CCC(=O)C=C1CC[C@@H]1[C@@H]2C(=O)C[C@@]2(C)[C@H]1CC[C@]2(O)C(=O)CO,inactive,–
Cc1cc2nc3c(=O)[nH]c(=O)nc-3n(C[C@H](O)[C@H](O)[C@H](O)CO)c2cc1C,inactive,–
Nc1ccc(Nc2ccccc2)cc1,inactive,–
CCCCc1oc2ccccc2c1C(=O)c1cc(I)c(OCCN(CC)CC)c(I)c1,27.8 µM (active) and 21.3 µM (active),–
Nc1ccccc1N,43.6 µM (active),–
Cc1cccc(N(C)C(=S)Oc2ccc3ccccc3c2)c1,inactive,–
Oc1ccc(O)cc1,inactive,–
Brc1cc(Oc2cc(Br)c(Br)c(Br)c2Br)c(Br)c(Br)c1Br,49.2 µM (active) and inactive,–
O=C(c1ccc(OCCN2CCCCC2)cc1)c1c(-c2ccc(O)cc2)sc2cc(O)ccc12,43.7 µM (active) and 49 µM (active) and inactive,–

# Experiment: qHTS assay to identify small molecule agonists of H2AX (AID 1224845; active = well fitted activation curve with a large enough effect in the signal ratio in the repeat runs, not every such curve was filed as active; the % refers to the signal ratio)
# Conditions: CHO-K1 phospho-H2AX Ser139 HTRF, 3 h; series mostly up to 154 µM; activation (H2AX phosphorylation): at the top concentration
# Method in brief: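 Wild-type CHO-K1 cells, plated overnight, exposed 3hr at 37C to 15 concentrations (0.76% DMSO final). Lysed, then HTRF anti-pH2AX (S139) cryptate and anti-H2AX-d2 antibodies, 24 hr room temperature; 665/620 nm emission read.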
Compound,activation (H2AX phosphorylation),outcome
CCCCC/C=C/C=C/C=O,-0.39% (inactive),–
CC(CCC(=O)O)(c1ccc(O)cc1)c1ccc(O)cc1,–,inactive
CC(=O)O[C@]1(C(C)=O)CC[C@H]2[C@@H]3C=C(Cl)C4=CC(=O)[C@@H]5C[C@@H]5[C@]4(C)[C@H]3CC[C@@]21C,–,inactive
CCCc1c(OCCCCc2nn[nH]n2)ccc(C(C)=O)c1O,–,inactive
COC(=O)C1=C(C)NC(C)=C(C(=O)OCCN(C)Cc2ccccc2)C1c1cccc([N+](=O)[O-])c1 (stereo not given),0.0867% [at 70.9 µM] (inactive),–
O=C(Nc1ccc([N+](=O)[O-])cc1Cl)c1cc(Cl)ccc1O,–,inactive
CC(=O)Oc1ccccc1C(=O)Nc1ncc([N+](=O)[O-])s1,7.92% (inactive),–
Cc1c(OCC(F)(F)F)ccnc1CS(=O)c1nc2ccccc2[nH]1 (stereo not given),–,inactive
Nc1ncnc2nc[nH]c12,–,inactive
CN(C)c1nc(N(C)C)nc(N(C)C)n1,–,inactive
CN1C(C(=O)Nc2ccccn2)=C(O)c2ccccc2S1(=O)=O,–,inactive
CC(C)OC(=O)C(C)(C)Oc1ccc(C(=O)c2ccc(Cl)cc2)cc1,–,inactive
Nc1ccc(S(=O)(=O)Nc2cnc3ccccc3n2)cc1,–,inactive
CC(C)(C)NC(=O)[C@H]1CC[C@H]2[C@@H]3CC[C@H]4NC(=O)C=C[C@]4(C)[C@H]3CC[C@]12C,–,inactive
CC(C)=CCC/C(C)=C\CO,–,inactive
Cc1[nH]c(=O)c(C#N)cc1-c1ccncc1,–,inactive
CN(C)CCC=C1c2ccccc2CCc2ccccc21,–,inactive
C#C[C@]1(O)CC[C@H]2[C@@H]3CCC4=Cc5oncc5C[C@]4(C)[C@H]3CC[C@@]21C,0.0878% [at 70.9 µM] (inactive),–
CN(C)CCN(Cc1cccs1)c1ccccn1,–,inactive
O=C(O)c1ccccc1Nc1cccc(C(F)(F)F)c1,–,inactive
S=C(NC1CCCCC1)NC1CCCCC1,–,inactive
C[C@]12CCC(=O)C=C1CC[C@@H]1[C@@H]2C(=O)C[C@@]2(C)[C@H]1CC[C@]2(O)C(=O)CO,–,inactive
Cc1cc2nc3c(=O)[nH]c(=O)nc-3n(C[C@H](O)[C@H](O)[C@H](O)CO)c2cc1C,–,inactive
Cc1cccc(N(C)C(=S)Oc2ccc3ccccc3c2)c1,–,inactive
O=C(c1ccc(OCCN2CCCCC2)cc1)c1c(-c2ccc(O)cc2)sc2cc(O)ccc12,–,inactive

# Source: PubChem BioAssay (Tox21)
